The subject of test [1] is PRMT1 (protein arginine N-methyltransferase 1). Nature of the test: PRMT1 binders on small-molecule microarrays, primary screen, biochemical, small-molecule microarray, 635 nm fluorescence (AID 1088).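 Also: binding of Prmt1 protein to compounds spotted on small-molecule microarray slides.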 As to conditions: small-molecule microarray binding, higher = more signal.
A short description of test [2]: yeast growth modulation, basal conditions, primary screen, YJM789 clinical isolate, OD600, 24 h (AID 1089).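 Also: growth of clinical yeast isolate S. cerevisiae YJM 789 seeded 1000 cells per well; test concentration not given here.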 To be noted: S. cerevisiae YJM789 growth, higher = more signal, called active from +8 up or from −8 down.
Test [3] is described as follows: fission yeast growth modulation, primary screen, strain 972, OD600, 24 h, no modulator (AID 1090).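 Also: basal condition with compound alone and no growth modifier present; test concentration not given here.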 To be noted: S. pombe 972 growth, higher = more signal, called active from +8 up or from −8 down.
The nature of test [4]: S. cerevisiae growth modulation with rapamycin, primary screen, strain BY4716, OD600, 96 h (AID 1091). Also: test concentration not given here. As to conditions: higher = more signal, called active from +8 up or from −8 down.
Test [5] addresses Torsin-1A-interacting protein 2 (Homo sapiens) (UniProt Q8NFQ8). Nature of the test: LULL1 binders on small-molecule microarray, primary screen, cell lysate, human LULL1 lysate, 635/667 nm fluorescence (AID 1092).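 Also: probe is lysate of COS7 cells overexpressing human LULL1; score merges per-feature 667 nm fluorescence with signal-to-noise.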 To be noted: hLULL1 lysate binding, 635 nm fluorescence, higher = more signal.
A short description of test [6]: E. coli growth modulation, two-sided OD650, primary screen, E. coli filamentation project, strain DRC41, 24 h (AID 1093).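 Also: MC1000 strain lacking acrAB efflux and sulA so SOS filamentation is blocked; test concentration not given here.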 As to conditions: OD650, 24 h, higher = more signal, called active from +8 up or from −8 down.
Test [7] in a line: small-molecule microarray binders of probe aLefty2, primary screen, biochemical, biotinylated probe, 635/667 nm fluorescence (AID 1094).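 Also: score merges spot fluorescence near 667 nm with spot signal-to-noise ratio.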 To be noted: higher = more signal.
Test [8] has as its system Noggin (protein binding on small-molecule microarray). Nature of the test: Noggin binders on small-molecule microarray, primary screen, biochemical, 635/667 nm fluorescence (AID 1095).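 Also: score merges 667 nm feature fluorescence with signal to noise over triplicate slides.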 To be noted: 635 nm fluorescence, higher = more signal.
Test [9] addresses Neurogenic locus notch homolog protein 3 (Homo sapiens) (UniProt Q9UM47). Nature of the test: NOTCH3 binders on small-molecule microarray, primary screen, biochemical, 635/667 nm fluorescence (AID 1096). As to conditions: NOTCH3 binding, 635 nm fluorescence, higher = more signal.
Test [10] in a line: small-molecule microarray binders of probe aEGFR, primary screen, biochemical, biotinylated probe, 635/667 nm fluorescence (AID 1097).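 Also: probe is a biotinylated anti-EGFR antibody binding compounds printed on slides; score combines fluorescence near 667 nm and signal to noise of each spot.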 To be noted: higher = more signal.
The subject of test [11] is Plasmodium falciparum Sir2 (PF13_0152, Sir2A). Nature of the test: pfSir2 binders on small-molecule microarrays, primary screen, biochemical, small-molecule microarray, 635 nm fluorescence (AID 1098).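 Also: score merges spot fluorescence intensity with its signal-to-noise ratio.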 As to conditions: small-molecule microarray binding, fluorescence 635 nm; higher = more signal.
Test [12] can be described thus: small-molecule microarray binders of probe aDKK1, primary screen, biochemical, biotinylated probe, 635/667 nm fluorescence (AID 1099).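 Also: score merges 667nm spot fluorescence with signal to noise across triplicate slides; reference of the scale not given here.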 To be noted: higher = more signal.
The nature of test [13]: small-molecule microarray binders of probe aCHRDL2, primary screen, biochemical, biotinylated probe, 635/667 nm fluorescence (AID 1100). As to conditions: higher = more signal.
Test [14] can be described thus: splicing luciferase reporter signal modulators, primary screen, spliceosome inhibition project, cell-based, HEK293, splice +/- reporter (AID 1101).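 Also: HEK293 cells carrying a splicing-competent luciferase reporter gene; test concentration not given here.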 To be noted: luminescence, 24 h, higher = more signal, called active from +8 up or from −8 down. For orientation: A reporter such as luciferase makes a cellular process visible.
Test [15] addresses Fibroblast growth factor 10 (Homo sapiens) (UniProt O15520). Nature of the test: FGF10 binders on small-molecule microarrays, primary screen, biochemical, small-molecule microarray, 635 nm fluorescence (AID 1102). As to conditions: FGF10 binding, fluorescence 635 nm, higher = more signal.
Test [16] relates to glycogen synthase kinase-3 (GSK3A per assay name; protocol says GSK3B). Nature of the test: GSK3 binders on small-molecule microarrays, primary screen, biochemical, small-molecule microarray, 635 nm fluorescence, GSK3A (AID 1103). Also: the record names both GSK3A and GSK3B. As to conditions: small-molecule microarray binding, fluorescence 635 nm; higher = more signal.
Test [17] addresses Epidermal growth factor receptor (Homo sapiens) (UniProt P00533). Nature of the test: EGFR binders on small-molecule microarrays, primary screen, biochemical, small-molecule microarray, 635 nm fluorescence (AID 1104).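 Also: score merges 667 nm emission intensity with spot signal to noise over triplicate slides.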 To be noted: EGFR binding, higher = more signal.
The target in test [18] is Follistatin-related protein 3 (Homo sapiens) (UniProt O95633). Nature of the test: FSTL3 binders on small-molecule microarrays, primary screen, biochemical, small-molecule microarray, 635 nm fluorescence (AID 1105).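 Also: score merges emission near 667 nm and signal to noise per printed spot across three slides.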 As to conditions: FSTL3 binding, higher = more signal.
In test [19] the target is Dickkopf-related protein 1 (Homo sapiens) (UniProt O94907). Nature of the test: DKK1 binders on small-molecule microarrays, primary screen, biochemical, small-molecule microarray, 635 nm fluorescence scan (AID 1106).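 Also: score merges emission near 667 nm with signal to noise over three replicate slides.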 As to conditions: DKK1 binding, higher = more signal.
Test [20] has as its system Inhibin beta A chain (activin A). Nature of the test: INHBA (activin A) binders on microarrays, primary screen, biochemical, small-molecule microarray, 635 nm fluorescence scan (AID 1107).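 Also: mouse activin A protein probed at 4.33 µg/mL on printed slides; score merges bound-protein fluorescence near 667 nm with spot signal-to-noise.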 As to conditions: small-molecule microarray binding, higher = more signal.

Calls of active or inactive are those of the source.

Epidermal growth factor receptor (Homo sapiens), sequence (P00533 whole entry, looked up): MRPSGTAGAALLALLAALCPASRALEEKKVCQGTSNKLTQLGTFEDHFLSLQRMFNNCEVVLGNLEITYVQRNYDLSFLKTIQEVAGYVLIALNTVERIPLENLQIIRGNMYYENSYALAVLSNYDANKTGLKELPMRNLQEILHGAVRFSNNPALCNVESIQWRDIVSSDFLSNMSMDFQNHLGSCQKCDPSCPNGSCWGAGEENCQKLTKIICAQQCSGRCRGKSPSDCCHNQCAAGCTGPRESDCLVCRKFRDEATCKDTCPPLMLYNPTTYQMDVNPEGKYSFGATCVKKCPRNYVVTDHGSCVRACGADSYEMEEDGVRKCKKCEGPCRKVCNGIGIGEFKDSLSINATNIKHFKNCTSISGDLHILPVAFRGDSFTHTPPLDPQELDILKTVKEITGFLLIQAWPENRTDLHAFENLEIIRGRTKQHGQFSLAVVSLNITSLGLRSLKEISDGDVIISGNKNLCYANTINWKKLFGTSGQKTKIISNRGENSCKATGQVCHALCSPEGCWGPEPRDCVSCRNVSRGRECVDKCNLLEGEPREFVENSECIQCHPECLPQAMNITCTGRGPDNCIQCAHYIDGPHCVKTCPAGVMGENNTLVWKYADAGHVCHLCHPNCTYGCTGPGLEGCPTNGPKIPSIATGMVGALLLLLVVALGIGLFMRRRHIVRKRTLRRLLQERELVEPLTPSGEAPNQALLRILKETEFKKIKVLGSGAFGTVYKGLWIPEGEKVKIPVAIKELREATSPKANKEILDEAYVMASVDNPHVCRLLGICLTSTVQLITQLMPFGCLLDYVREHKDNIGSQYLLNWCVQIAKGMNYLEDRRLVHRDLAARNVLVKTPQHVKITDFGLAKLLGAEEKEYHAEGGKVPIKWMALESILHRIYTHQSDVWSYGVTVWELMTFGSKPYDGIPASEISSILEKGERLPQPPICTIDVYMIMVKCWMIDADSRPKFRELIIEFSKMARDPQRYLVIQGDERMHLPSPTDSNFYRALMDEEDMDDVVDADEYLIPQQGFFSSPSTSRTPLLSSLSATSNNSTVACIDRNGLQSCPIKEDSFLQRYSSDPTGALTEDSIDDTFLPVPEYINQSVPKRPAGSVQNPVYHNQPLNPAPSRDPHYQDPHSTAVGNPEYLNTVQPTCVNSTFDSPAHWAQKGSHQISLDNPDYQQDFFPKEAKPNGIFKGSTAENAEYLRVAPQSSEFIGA
Torsin-1A-interacting protein 2 (Homo sapiens), sequence (Q8NFQ8 whole entry, looked up): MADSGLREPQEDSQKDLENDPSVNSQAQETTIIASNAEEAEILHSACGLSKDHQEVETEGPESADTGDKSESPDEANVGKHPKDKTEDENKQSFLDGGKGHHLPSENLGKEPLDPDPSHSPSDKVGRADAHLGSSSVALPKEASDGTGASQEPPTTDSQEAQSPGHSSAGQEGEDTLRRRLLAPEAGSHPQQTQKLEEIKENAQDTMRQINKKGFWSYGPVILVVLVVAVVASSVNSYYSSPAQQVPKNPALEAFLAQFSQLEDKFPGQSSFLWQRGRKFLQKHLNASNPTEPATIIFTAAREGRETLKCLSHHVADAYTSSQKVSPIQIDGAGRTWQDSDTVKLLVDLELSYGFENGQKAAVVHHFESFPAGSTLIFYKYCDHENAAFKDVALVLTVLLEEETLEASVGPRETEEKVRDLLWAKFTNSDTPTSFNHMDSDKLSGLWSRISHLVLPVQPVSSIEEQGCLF
Dickkopf-related protein 1 (Homo sapiens), sequence (O94907 whole entry, looked up): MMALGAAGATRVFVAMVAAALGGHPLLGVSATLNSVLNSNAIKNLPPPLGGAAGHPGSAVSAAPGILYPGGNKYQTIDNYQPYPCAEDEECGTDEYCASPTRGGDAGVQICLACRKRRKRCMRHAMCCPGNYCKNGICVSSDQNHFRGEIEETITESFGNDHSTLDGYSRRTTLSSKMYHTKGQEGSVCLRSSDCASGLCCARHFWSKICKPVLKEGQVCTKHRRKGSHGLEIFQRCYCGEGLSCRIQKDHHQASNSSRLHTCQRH
Neurogenic locus notch homolog protein 3 (Homo sapiens), sequence (Q9UM47 whole entry, looked up): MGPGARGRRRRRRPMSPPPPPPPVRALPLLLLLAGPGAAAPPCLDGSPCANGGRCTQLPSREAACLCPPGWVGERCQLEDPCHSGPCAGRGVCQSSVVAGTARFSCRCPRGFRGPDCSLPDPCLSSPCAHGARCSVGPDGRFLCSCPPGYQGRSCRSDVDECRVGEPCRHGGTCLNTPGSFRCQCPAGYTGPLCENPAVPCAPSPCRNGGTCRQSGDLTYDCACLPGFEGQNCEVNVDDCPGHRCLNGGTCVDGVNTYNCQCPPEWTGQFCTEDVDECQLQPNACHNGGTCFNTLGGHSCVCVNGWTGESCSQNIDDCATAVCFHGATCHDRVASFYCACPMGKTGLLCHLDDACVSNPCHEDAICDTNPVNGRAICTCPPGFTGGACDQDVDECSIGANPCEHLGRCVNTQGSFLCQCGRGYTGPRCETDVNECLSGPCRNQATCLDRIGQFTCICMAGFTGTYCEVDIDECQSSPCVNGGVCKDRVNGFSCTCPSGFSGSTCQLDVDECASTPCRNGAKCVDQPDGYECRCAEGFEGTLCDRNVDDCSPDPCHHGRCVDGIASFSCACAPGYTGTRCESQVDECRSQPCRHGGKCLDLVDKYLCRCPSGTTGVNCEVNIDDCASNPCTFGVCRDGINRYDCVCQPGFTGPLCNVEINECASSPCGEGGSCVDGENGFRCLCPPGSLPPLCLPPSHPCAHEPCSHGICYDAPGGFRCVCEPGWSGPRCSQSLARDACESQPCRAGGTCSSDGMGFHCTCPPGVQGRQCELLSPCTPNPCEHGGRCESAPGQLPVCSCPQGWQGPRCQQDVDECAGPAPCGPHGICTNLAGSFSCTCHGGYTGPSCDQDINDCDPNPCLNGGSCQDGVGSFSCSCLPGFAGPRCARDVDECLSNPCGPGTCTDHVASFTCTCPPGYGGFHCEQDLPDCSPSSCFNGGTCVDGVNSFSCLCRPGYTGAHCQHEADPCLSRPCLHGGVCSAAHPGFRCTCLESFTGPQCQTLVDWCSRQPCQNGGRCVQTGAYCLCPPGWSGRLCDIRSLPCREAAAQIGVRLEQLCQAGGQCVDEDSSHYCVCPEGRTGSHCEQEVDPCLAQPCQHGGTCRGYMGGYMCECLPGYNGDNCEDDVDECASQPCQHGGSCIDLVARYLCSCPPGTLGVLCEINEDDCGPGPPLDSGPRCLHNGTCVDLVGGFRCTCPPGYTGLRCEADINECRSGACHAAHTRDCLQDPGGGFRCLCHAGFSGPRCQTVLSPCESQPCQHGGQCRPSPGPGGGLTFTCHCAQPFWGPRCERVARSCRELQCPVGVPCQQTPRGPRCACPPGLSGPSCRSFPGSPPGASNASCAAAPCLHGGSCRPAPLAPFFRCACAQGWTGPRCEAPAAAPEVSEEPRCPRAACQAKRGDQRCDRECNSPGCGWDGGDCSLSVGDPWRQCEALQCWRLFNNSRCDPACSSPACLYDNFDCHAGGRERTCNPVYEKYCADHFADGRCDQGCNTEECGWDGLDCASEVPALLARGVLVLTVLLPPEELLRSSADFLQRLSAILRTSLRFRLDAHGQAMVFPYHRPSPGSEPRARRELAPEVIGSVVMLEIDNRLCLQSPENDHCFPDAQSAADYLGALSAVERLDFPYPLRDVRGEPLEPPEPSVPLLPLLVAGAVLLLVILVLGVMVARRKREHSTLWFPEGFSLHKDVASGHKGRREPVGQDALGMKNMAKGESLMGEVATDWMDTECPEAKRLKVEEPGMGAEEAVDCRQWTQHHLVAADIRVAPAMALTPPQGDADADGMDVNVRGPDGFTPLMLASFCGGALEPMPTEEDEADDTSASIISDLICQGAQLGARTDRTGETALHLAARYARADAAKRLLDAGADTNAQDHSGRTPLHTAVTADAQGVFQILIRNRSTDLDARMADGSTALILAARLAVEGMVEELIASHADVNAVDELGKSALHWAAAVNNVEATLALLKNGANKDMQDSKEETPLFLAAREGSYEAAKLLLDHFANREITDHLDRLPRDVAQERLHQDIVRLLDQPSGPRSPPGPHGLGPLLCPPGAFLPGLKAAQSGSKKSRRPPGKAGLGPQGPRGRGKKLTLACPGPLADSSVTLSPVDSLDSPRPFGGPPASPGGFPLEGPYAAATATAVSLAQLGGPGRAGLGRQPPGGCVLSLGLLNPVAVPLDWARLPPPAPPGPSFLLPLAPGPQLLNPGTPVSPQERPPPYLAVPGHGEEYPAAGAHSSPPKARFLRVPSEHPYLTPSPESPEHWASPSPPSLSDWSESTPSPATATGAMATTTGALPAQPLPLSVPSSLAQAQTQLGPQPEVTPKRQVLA
Follistatin-related protein 3 (Homo sapiens), sequence (O95633 whole entry, looked up): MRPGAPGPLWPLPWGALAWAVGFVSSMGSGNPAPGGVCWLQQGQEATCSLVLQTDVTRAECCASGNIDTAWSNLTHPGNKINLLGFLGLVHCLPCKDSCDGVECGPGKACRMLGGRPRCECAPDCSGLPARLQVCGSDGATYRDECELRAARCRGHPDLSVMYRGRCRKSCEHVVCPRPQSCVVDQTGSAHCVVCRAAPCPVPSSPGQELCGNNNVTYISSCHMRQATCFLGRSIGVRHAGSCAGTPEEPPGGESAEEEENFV
Fibroblast growth factor 10 (Homo sapiens), sequence (O15520 whole entry, looked up): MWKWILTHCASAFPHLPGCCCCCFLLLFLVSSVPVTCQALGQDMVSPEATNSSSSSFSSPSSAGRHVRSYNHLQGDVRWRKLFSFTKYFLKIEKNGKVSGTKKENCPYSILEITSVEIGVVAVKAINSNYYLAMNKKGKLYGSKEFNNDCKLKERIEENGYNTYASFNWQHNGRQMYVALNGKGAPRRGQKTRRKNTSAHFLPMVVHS

In the case of `CN(C)CCCC[C@@H]1NC(=O)[C@H]2C[C@@H](C(=O)NCc3ccc(F)cc3)[C@@H](c3ccc(O)cc3)N2C1=O`, the composite z-score in test [1] was found to be 1.56; in test [5], 1.42; in test [7], 0.0672; in test [8] it was 1.78; in [9] it was 0.719; in test [10], 0.0579. In addition, the composite z-score in [11] is 0.298; in test [12] it was 0.0179; in [13], -0.4; in test [15], 1.2; in test [16] it was 0.902; in test [17], 0.0583. Besides, the composite z-score amounted to 0.571 in [18], 0.776 in test [19] and 0.853 in test [20]. Further, the z-score in test [2] was -0.42 (inactive); in test [3], -1.1 (inactive); in [4], -0.462 (inactive); in test [6], 0.539 (inactive); in test [14] it was 0.163 (inactive).

Turning to `COC(=O)Cn1c(C(=O)N(C)C)cc2c1C[C@H]1CN(C(=O)c3ccccc3)[C@@](Cc3ccc(OC)cc3)(C(=O)OC)[C@@H]21`, the composite z-score in test [1] is 0.995; in test [5] it was 3.7; in test [7], 0.134; in [8], 0.471; in [9] it was 1.11; in test [10] it was -0.0476. Besides, the composite z-score was 1.39 in test [11]; 0.311 in [12]; 0.635 in test [13]; 1.13 in [15]; -0.196 in test [16]; 0.0287 in [17]. Also, the composite z-score is 0.36 in [18], -0.165 in test [19] and 0.421 in [20]. Further, the z-score in test [2] is 0.211 (inactive); in test [3], 0.833 (inactive); in test [4] it was 0.493 (inactive); in test [6], -0.692 (inactive); in test [14], -4.19 (inactive).

With `C=CCC(OC(C)=O)[C@@H]1[C@@H](N(Cc2ccc(-c3ccccc3)cc2)C(=O)c2cccc3ccccc23)c2cc(OCCCO)ccc2N1C(=O)c1ccc2ccccc2c1` (stereo not given in full), the composite z-score in [1] is 0.189; in test [5], 0.813; in [7], 0.0802; in test [8], -0.106; in test [9], -0.0403; in test [10] it was -0.136. The composite z-score is -0.859 in test [11]; 1.11 in [12]; -0.0972 in test [13]; 0.256 in [15]; 0.201 in test [16]; -0.0576 in [17]. Also, the composite z-score in test [18] was 0.5; in test [19], -0.19; in [20] it was 1.08. Further, the z-score in test [2] was -0.521 (inactive); in test [3], -0.328 (inactive); in test [4] it was -0.569 (inactive); in [6], -0.584 (inactive); in [14], -0.686 (inactive).

Regarding `COCCOC(=O)N1C(=O)[C@@]2(c3cc(C#CC4=CCCCC4)ccc31)[C@H](c1ccc(OCCO)cc1)N1[C@H](c3ccccc3)[C@H](c3ccccc3)OC(=O)[C@H]1[C@@H]2C(=O)N1CCCCCCC1`, the composite z-score amounted to 1.54 in [1]; 2.96 in [5]; 1.18 in test [7]; 1.21 in test [8]; 1.07 in test [9]; 0.604 in test [10]. Besides, the composite z-score in test [11] stood at 0.959; in test [12], 1.43; in [13], 1.16; in test [15] it was 1.02; in [16], 1.33; in test [17], 0.513. In addition, the composite z-score in [18] came to 1.46; in test [19], 1.01; in test [20], 1.7. Moreover, the z-score in [2] was -1.06 (inactive); in test [3], -0.301 (inactive); in test [4], 1.89 (inactive); in test [6], 3.25 (inactive); in test [14], -1.07 (inactive).

In the case of `CCCCN1CC=CC23O[C@@H]4C=CCOC(=O)[C@@H]4[C@H]2C(=O)N(C(CO)C(C)C)[C@@H]3C1=O` (stereo not given in full), the composite z-score was -0.453 in test [1]; -1.06 in test [5]; -0.118 in test [7]; -0.319 in test [8]; -0.743 in test [9]; -0.217 in [10]. Moreover, the composite z-score in [11] is -0.662; in [12], -0.353; in test [13], -0.476; in test [15], -0.372; in test [16], -0.13; in test [17], -0.759. In addition, the values for the composite z-score in test [18], in test [19] and in test [20] were 0.0236, 0.185 and 0.843, respectively. The z-score in [2] was -0.161 (inactive); in test [3], -0.325 (inactive); in test [4] it was 0.752 (inactive); in test [6], -0.505 (inactive); in test [14] it was -0.116 (inactive).

The values are drawn from PubChem BioAssay.
